The values below come from PubChem BioAssay (EPA / NIEHS).

Test [1] addresses Retinoic acid receptor RXR-alpha (Homo sapiens) (UniProt P19793). The experiment in a line: ATG_RXRa_TRANS: Attagene TRANS-FACTORIAL HepG2 Assay for human Retinoid X Receptor alpha (RXRa) (AID 2283012; active means hit-call score of the fitted dose curve at least 0.9, where 1 is the maximum). The method, boiled down:
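HepG2 cells transiently transfected with GAL4-UAS reporter units and chimeric RXRa-Gal4 protein, treated 24 h. Reporter mRNA measured by RT-PCR, fluorescent labelling, HpaI digestion and capillary electrophoresis. Induction fitted against DMSO.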

Test [2] has as its target human Retinoid X Receptor beta (RXRb), RXRB (gene 6257) (UniProt P28702). Kind of test: ATG_RXRb_TRANS: Attagene TRANS-FACTORIAL HepG2 Assay for human Retinoid X Receptor beta (RXRb) (AID 2283013; active means hit-call score of the fitted dose curve at least 0.9, where 1 is the maximum). In short, it runs like this: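 HepG2 cells were transiently transfected with multiplexed GAL4-UAS reporters and a chimeric RXRb-Gal4 construct, then exposed for 24 h. Reporter mRNA was quantified by RT-PCR, FAM labeling, HpaI digestion and capillary electrophoresis; gain of signal was scored against DMSO.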

The target in test [3] is human Vitamin D Receptor (VDR), VDR (gene 7421) (UniProt P11473). Kind of test: ATG_VDR_TRANS: Attagene TRANS-FACTORIAL HepG2 Assay for human Vitamin D Receptor (VDR) (AID 2283022; active means hit-call score of the fitted dose curve at least 0.9, where 1 is the maximum). The method, boiled down: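 HepG2 cells were transiently transfected with multiple GAL4-UAS reporter units, so signal reflects exogenous chimeric receptor-Gal4 activity. After 24 h compound exposure, reporter mRNA was measured by RT-PCR, fluorescent labelling and capillary electrophoresis, fitted for gain of signal versus DMSO.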

Test [4] has as its target human Thyroid Receptor alpha (THRa1), THRA (gene 7067) (UniProt P10827). The experiment in a line: ATG_THRa1_TRANS: Attagene TRANS-FACTORIAL HepG2 Assay for human Thyroid Receptor alpha (THRa1) (AID 2283014; active means hit-call score of the fitted dose curve at least 0.9, where 1 is the maximum). In short, it runs like this:
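HepG2 cells transiently transfected with multiplexed GAL4-UAS reporter units for exogenous chimeric THRa1-Gal4; reporter mRNA measured 24 h after dosing by RT-PCR, 6-FAM labelling, HpaI digestion and capillary electrophoresis. Gain-of-signal fitted versus DMSO baseline.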

Read-out in test [5]: E-selectin (Homo sapiens) (UniProt P16581)
Kind of test: BSK_3C_Eselectin: BioMAP Diversity Plus: 3C Assay for Eselectin Biomarker Activity (AID 2283015). Conditions: primary human endothelial cells (HUVEC); actives raise or lower the signal. The method, boiled down:
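Primary human umbilical vein endothelial cells (3C system) were dosed with chemical and cell-surface E-selectin measured by ELISA 24 h later. Bidirectional curve fitting used DMSO as negative control and baseline.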

Read-out in test [6]: Interleukin-1 alpha (IL1a), IL1A (gene 3552)
The experiment in a line: BSK_BE3C_IL1a: BioMAP Diversity Plus: BE3C Assay for Interleukin-1 alpha (IL1a) Biomarker Activity (AID 2283016). To be noted: primary human bronchial epithelial cells; actives raise or lower the signal. The method, boiled down: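 Human primary bronchial epithelial cells, 24 h chemical exposure; IL-1a quantified by ELISA, fitted bidirectionally against DMSO. Cytotoxicity assessed in parallel by SRB total-protein staining at the time of measurement.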

Read-out in test [7]: Monocyte Chemoattractant Protein-1 (MCP1), CCL2 (gene 6347)
The experiment in a line: BSK_3C_MCP1: BioMAP Diversity Plus: 3C Assay for Monocyte Chemoattractant Protein-1 (MCP1) Biomarker Activity (AID 2283017). Conditions: primary human endothelial cells (HUVEC); actives raise or lower the signal. The method, boiled down: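 Primary human umbilical vein endothelial cells (3C system) were exposed to test chemical for 24 h, after which MCP-1 was quantified by ELISA. Activity was fitted bidirectionally against DMSO as negative control and baseline.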

Read-out in test [8]: Monocyte Chemoattractant Protein-1 (MCP1), CCL2 (gene 6347)
The experiment in a line: BSK_4H_MCP1: BioMAP Diversity Plus: 4H Assay for Monocyte Chemoattractant Protein-1 (MCP1) Biomarker Activity (AID 2283018). To be noted: primary human endothelial cells (HUVEC); actives raise or lower the signal. The method, boiled down:
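Human umbilical vein endothelial cells (4H system) exposed to chemicals for 24 h in 96-well format. MCP-1 measured by ELISA; bidirectional fitting against DMSO, with SRB total-protein staining in parallel cultures for cytotoxicity.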

Read-out in test [9]: Human Leukocyte Antigen - DR isotype (HLADR), HLA-DRA (gene 3122)
Kind of test: BSK_3C_HLADR: BioMAP Diversity Plus: 3C Assay for Human Leukocyte Antigen - DR isotype (HLADR) Biomarker Activity (AID 2283019). To be noted: primary human endothelial cells (HUVEC); actives raise or lower the signal. In short, it runs like this: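 Primary human umbilical vein endothelial cells (3C system) were dosed with compound and cell-surface HLA-DR was quantified by ELISA at 24 h. Activity was fitted bidirectionally against DMSO as negative control and baseline.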

Read-out in test [10]: Interleukin-8 (IL8), CXCL8 (gene 3576)
The experiment in a line: BSK_3C_IL8: BioMAP Diversity Plus: 3C Assay for Interleukin-8 (IL8) Biomarker Activity (AID 2283020). To be noted: primary human endothelial cells (HUVEC); actives raise or lower the signal. The method, boiled down:
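Primary human umbilical vein endothelial cells were dosed for 24 h. IL-8 was quantified by ELISA and fitted bidirectionally against DMSO. Cytotoxicity was assessed in parallel cultures by SRB staining at 560 nm.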

Read-out in test [11]: Monokine induced gamma interferon (MIG), CXCL9 (gene 4283)
The experiment in a line: BSK_3C_MIG: BioMAP Diversity Plus: 3C Assay for Monokine induced gamma interferon (MIG) Biomarker Activity (AID 2283021). Conditions: primary human endothelial cells (HUVEC); actives raise or lower the signal. The method, boiled down: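 HUVEC primary endothelial cultures dosed with chemical; MIG quantified by ELISA at 24 h. Data fitted bidirectionally against DMSO control, with parallel SRB total-protein staining for cytotoxicity.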

Test [12] in a line: BSK_3C_SRB: Viability Assessment in the BioMAP Diversity Plus: 3C Assay (AID 2283023).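 Further: fitted both ways against DMSO so a hit may be signal rise or drop.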 To be noted: primary human endothelial cells (HUVEC). The method, boiled down:
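Primary human umbilical vein endothelial cells in the 3C system were read 24 h after compound dosing. Total protein was stained with 0.1% sulforhodamine B after 10% TCA fixation and read at 560 nm, with bidirectional fitting against DMSO as baseline.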

Read-out in test [13]: Matrix Metallopeptidase 1 (MMP1), MMP1 (gene 4312)
The experiment in a line: BSK_BE3C_MMP1: BioMAP Diversity Plus: BE3C Assay for Matrix Metallopeptidase 1 (MMP1) Biomarker Activity (AID 2283024). To be noted: primary human bronchial epithelial cells; actives raise or lower the signal. In short, it runs like this: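 Human primary bronchial epithelial cells (BE3C system) dosed for 24 h; MMP-1 quantified by ELISA. Bidirectional fit against DMSO; cytotoxicity tracked in parallel cultures by SRB total-protein staining.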

Test [14] in a line: BSK_3C_Vis: BioMAP Diversity Plus: 3C Assay for Morphology Visualization (AID 2283025).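 Further: fitted both ways so gain or loss versus DMSO counts.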 To be noted: primary human endothelial cells (HUVEC). In short, it runs like this:
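Human umbilical vein endothelial cell morphology was inspected by light microscopy 24 h after chemical dosing; scored bidirectionally relative to DMSO.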

Read-out in test [15]: Pselectin, SELP (gene 6403)
The experiment in a line: BSK_4H_Pselectin: BioMAP Diversity Plus: 4H Assay for Pselectin Biomarker Activity (AID 2283026). To be noted: primary human endothelial cells (HUVEC); actives raise or lower the signal. The method, boiled down:
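Primary human umbilical vein endothelial cells were treated 24 h, and cell-surface P-selectin was then quantified by ELISA. Bidirectional fit versus DMSO; cytotoxicity checked in parallel cultures by SRB total-protein staining.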

The nature of test [16]: BSK_BE3C_SRB: Viability Assessment in the BioMAP Diversity Plus: BE3C Assay (AID 2283028). Conditions: primary human bronchial epithelial cells. The method, boiled down: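 Human primary bronchial epithelial cells were exposed to test chemicals for 24 h. Total protein in parallel cultures was then measured by staining with 0.1% sulforhodamine B after 10% TCA fixation, with absorbance read at 560 nm. Activity was fitted bidirectionally against DMSO.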

Read-out in test [17]: Thrombomodulin, THBD (gene 7056)
Kind of test: BSK_3C_Thrombomodulin: BioMAP Diversity Plus: 3C Assay for Thrombomodulin Biomarker Activity (AID 2283029). Conditions: primary human endothelial cells (HUVEC); actives raise or lower the signal. In short, it runs like this:
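Human umbilical vein endothelial cells were exposed to chemicals for 24 h; cell-surface thrombomodulin quantified by ELISA, with bidirectional fitting against DMSO baseline.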

Read-out in test [18]: Urokinase-type plasminogen activator receptor (uPAR), PLAUR (gene 5329)
The experiment in a line: BSK_4H_uPAR: BioMAP Diversity Plus: 4H Assay for Urokinase-type plasminogen activator receptor (uPAR) Biomarker Activity (AID 2283030). Conditions: primary human endothelial cells (HUVEC); actives raise or lower the signal. The method, boiled down:
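Primary human umbilical vein endothelial cells were exposed to chemical for 24 h before cell-surface uPAR was quantified by ELISA. Activity was fitted bidirectionally against the DMSO negative control baseline.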

Records with an inconclusive call do not appear. Active and inactive are the calls of the source. How the source made its calls, unless noted: active means hit-call score of the fitted dose curve at least 0.9, where 1 is the maximum; inactive means score below 0.9.

E-selectin (Homo sapiens), sequence (P16581 whole entry, looked up): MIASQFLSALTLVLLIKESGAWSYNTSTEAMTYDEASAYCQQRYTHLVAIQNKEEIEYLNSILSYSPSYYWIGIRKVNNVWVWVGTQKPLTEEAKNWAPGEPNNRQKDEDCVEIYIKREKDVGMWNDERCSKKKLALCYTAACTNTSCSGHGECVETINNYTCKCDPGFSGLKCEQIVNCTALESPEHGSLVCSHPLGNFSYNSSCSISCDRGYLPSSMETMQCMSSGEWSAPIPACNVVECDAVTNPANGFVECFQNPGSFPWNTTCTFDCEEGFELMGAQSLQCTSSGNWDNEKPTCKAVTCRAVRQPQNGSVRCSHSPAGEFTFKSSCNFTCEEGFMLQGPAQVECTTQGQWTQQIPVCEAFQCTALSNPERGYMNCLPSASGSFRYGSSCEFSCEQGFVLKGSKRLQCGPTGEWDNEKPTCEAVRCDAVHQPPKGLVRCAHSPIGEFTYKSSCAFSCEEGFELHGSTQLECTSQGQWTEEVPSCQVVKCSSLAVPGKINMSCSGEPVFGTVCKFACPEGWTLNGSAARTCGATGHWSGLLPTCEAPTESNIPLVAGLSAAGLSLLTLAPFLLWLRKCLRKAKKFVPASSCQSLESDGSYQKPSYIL
human Thyroid Receptor alpha (THRa1), THRA (gene 7067), sequence (P10827 whole entry, looked up, the tested form may be a part): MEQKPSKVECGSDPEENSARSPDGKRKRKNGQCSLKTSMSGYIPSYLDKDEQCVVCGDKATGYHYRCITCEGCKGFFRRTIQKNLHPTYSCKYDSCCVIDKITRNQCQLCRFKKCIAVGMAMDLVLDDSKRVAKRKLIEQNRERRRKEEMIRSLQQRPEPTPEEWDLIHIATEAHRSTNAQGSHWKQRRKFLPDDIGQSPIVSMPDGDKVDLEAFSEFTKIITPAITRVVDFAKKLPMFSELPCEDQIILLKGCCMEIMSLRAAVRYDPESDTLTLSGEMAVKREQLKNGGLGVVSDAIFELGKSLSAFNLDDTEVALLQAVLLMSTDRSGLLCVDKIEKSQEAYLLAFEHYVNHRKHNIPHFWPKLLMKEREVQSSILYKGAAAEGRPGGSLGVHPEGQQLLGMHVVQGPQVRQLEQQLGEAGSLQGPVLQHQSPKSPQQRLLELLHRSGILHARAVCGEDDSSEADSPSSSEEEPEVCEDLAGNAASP
Retinoic acid receptor RXR-alpha (Homo sapiens), sequence (P19793 whole entry, looked up, the tested form may be a part): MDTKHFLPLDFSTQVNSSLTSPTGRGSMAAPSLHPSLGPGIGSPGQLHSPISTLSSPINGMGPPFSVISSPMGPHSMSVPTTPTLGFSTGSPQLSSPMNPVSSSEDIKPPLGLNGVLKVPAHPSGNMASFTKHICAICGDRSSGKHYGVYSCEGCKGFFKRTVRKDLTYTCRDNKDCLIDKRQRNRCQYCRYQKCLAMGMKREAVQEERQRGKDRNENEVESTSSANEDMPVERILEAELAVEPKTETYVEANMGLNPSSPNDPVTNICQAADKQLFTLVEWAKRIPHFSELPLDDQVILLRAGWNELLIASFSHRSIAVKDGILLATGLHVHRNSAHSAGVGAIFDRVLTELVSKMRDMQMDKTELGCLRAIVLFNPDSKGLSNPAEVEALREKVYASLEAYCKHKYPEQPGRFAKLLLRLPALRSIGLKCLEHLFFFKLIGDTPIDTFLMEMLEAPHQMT
human Retinoid X Receptor beta (RXRb), RXRB (gene 6257), sequence (P28702 whole entry, looked up, the tested form may be a part): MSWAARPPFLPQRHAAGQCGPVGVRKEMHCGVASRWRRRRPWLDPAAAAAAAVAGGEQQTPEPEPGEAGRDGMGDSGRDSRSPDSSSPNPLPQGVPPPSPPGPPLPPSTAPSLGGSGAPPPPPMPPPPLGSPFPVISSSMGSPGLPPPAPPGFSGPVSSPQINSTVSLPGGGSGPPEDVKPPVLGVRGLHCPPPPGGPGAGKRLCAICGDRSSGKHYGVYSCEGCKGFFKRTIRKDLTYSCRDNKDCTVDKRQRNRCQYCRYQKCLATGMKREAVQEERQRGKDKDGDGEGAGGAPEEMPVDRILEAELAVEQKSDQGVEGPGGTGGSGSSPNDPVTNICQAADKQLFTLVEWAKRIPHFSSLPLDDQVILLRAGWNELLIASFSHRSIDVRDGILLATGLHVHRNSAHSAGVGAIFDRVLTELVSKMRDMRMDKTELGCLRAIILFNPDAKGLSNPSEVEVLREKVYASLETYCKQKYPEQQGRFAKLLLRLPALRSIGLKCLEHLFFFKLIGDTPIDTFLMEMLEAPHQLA
human Vitamin D Receptor (VDR), VDR (gene 7421), sequence (P11473 whole entry, looked up, the tested form may be a part): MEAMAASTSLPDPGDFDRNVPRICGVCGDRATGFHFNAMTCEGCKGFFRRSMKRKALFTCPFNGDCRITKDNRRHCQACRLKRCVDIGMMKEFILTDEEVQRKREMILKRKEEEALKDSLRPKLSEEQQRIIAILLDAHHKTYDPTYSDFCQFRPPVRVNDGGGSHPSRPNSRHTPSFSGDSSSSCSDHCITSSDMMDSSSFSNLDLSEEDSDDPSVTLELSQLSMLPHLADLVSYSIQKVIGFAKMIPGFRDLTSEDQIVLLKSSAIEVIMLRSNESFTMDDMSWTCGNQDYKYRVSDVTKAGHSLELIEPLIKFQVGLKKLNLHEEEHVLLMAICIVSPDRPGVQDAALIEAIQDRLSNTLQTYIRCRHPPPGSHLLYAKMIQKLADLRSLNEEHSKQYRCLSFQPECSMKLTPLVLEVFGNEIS

As for `c1ccc(Cc2ccccc2)cc1`, the compound was classed as inactive in test [1], in test [2] and in [3].

Regarding `CCCCCCCC(=O)N(C)C`, the outcome in [1] and in [4] was inactive.

`COc1ccccc1NC(=O)CC(C)=O`: the compound was classed as inactive in test [1], in [5], in test [6], in test [7], in test [8] and in test [9]. Further, the result in test [10], in test [11], in [12], in test [13], in [14] and in test [15] was inactive. The outcome in [16], in [17] and in test [18] was inactive.

As for `C=C1CC[C@H]2O[C@]2(C)CC[C@@H]2[C@@H]1CC2(C)C`, the compound was classed as inactive in test [1], in [4] and in [3]. Besides, the AC50 (as a rule, the concentration giving half of the maximal activity seen) in test [2] was 100 µM (active).

For `CCCCC/C=C\C=C\C(=O)OCC`, the compound was called inactive in test [1] and in test [3].

`CC(C)=CC(=O)O`: the outcome in [1] and in test [3] was inactive.

Take `CC1=CC[C@@H]2C[C@H]1C2(C)C`: the call in test [1] and in test [4] was inactive.

Take `CC1=CC(C)C(C=O)C(C)C1` (stereo unspecified) (tested in a mixture with another compound): the compound was called inactive in [1], in [5], in test [6], in test [7], in [8] and in test [9]. The outcome in test [10], in test [11], in test [12], in test [13], in test [14] and in test [15] was inactive. Further, the result in test [16], in test [17] and in test [18] was inactive.

Turning to `Cc1ccncc1`, the compound was called inactive in test [1], in test [4] and in [3].

For `CCC(C)(C)c1cc(O)c(C(C)(C)CC)cc1O`, the call in test [1], in test [4] and in [3] was inactive. Also, the AC50 in [2] was 59.9 µM (active).

`CCOC(=O)CC1(C)OCC(C)O1` (stereo unspecified): the compound was classed as inactive in test [1] and in [4].

For `CCC(C)(CCCC(C)C)OC(C)=O` (stereo unspecified), the compound was called inactive in [1] and in test [3]. The AC50 in test [2] was 64.8 µM (active).

Turning to `C=CCOC(=O)/C=C\C(=O)OCC=C`, the compound was called inactive in test [1], in test [2], in test [4] and in test [3].

For `CCCCN(CCO)CCO`, the result in [1], in test [5], in [6], in test [7], in [8] and in [9] was inactive. Besides, the outcome in [10], in test [11], in test [3], in [12], in [13] and in test [15] was inactive. Besides, the outcome in test [16], in test [17] and in [18] was inactive.

With `NC(=O)c1cnccn1`, the call in test [1], in test [2] and in test [3] was inactive.

As for `COC(=O)C(C)Oc1ccc(Oc2ncc(C(F)(F)F)cc2Cl)cc1` (stereo unspecified), the outcome in test [1] and in test [4] was inactive.

As to `C=CCCCCCCCCC(=O)OCC`, the result in test [1], in test [4] and in [3] was inactive. In addition, the AC50 in test [2] is 100 µM (active).

As to `CCCCC(CC)COCCO` (stereo unspecified), the result in [1], in test [4] and in test [3] was inactive. In addition, the AC50 in [2] is 100 µM (active).

For `O=[N+]([O-])c1cc(N(CCO)CCO)ccc1NCCO`, the call in test [1] and in test [3] was inactive.
